# Source: PubChem BioAssay (Tox21)
# Inconclusive results are not listed. Activity calls are given as the source filed them. The call rests on the fitted dose curve.
# Target: Peroxisome proliferator-activated receptor delta (Homo sapiens) (UniProt Q03181)
# Assay: qHTS assay to identify small molecule agonists of the peroxisome proliferator-activated receptor delta (PPARd) signaling pathway (AID 743212)
# Settings: HEK293H PPARd-UAS-bla, beta-lactamase FRET ratio, 17 h; series mostly up to 62.6 µM; activation: at the top concentration
# Text: U.S. Tox21 Program National Center for Advancing Translational Sciences [NCATS] NIH Chemical Genomics Center [NCGC] U.S. Environmental Protection Agency [EPA] National Institutes of Environmental Health Sciences [NIEHS] National Toxicology Program [NTP] U.S. Food and Drug Administration [FDA] Tox21 Assay Overview: The peroxisome proliferator-activated receptors (PPARs) are lipid-activated transcription factors of the nuclear receptor superfamily with three distinct subtypes namely PPAR alpha, PPAR delta (PPARd) and PPAR gamma. All these subtypes heterodimerizes with Retinoid X receptor (RXR) and have different physiological functions. […] To identify the compounds that activate PPAR-delta signaling, GeneBLAzer PPAR delta UAS-bla HEK293H cell line (Invitrogen, Carlsbad, CA, USA) containing a beta-lactamase reporter gene under the control of an Upstream Activator Sequence (UAS) was used to screen the Tox21 compound library.
# Tox21 Assay Protocol Summary: PPARd-bla cells were dispensed at 3000 cells/6uL/well in 1536-well black wall/clear bottom plates using a Multidrop Combi (Thermo Fisher Scientific, Waltham, MA) dispenser. After the assay plates were incubated at 37 C and 5% CO2 for 5 h, 23 nL of compounds dissolved in DMSO, positive controls or DMSO only was transferred to the assay plate by a Pintool station (Kalypsys, San Diego, CA). The assay plates were incubated at 37C for 17 h. After 1 uL of LiveBLAzerTM B/G FRET substrate was added using a Bioraptr Flying Reagent Dispenser (FRD) workstation (Beckman Coulter, Indianapolis, IN, USA), the plates were incubated at room temperature for 2 h, and fluorescence intensity was measured by an Envision plate reader (PerkinElmer, Shelton, CT).
# On the % scale 0 is the no-effect control and ±100 the full control effect.
# Chain of Peroxisome proliferator-activated receptor delta (Homo sapiens) (Q03181 whole entry, looked up): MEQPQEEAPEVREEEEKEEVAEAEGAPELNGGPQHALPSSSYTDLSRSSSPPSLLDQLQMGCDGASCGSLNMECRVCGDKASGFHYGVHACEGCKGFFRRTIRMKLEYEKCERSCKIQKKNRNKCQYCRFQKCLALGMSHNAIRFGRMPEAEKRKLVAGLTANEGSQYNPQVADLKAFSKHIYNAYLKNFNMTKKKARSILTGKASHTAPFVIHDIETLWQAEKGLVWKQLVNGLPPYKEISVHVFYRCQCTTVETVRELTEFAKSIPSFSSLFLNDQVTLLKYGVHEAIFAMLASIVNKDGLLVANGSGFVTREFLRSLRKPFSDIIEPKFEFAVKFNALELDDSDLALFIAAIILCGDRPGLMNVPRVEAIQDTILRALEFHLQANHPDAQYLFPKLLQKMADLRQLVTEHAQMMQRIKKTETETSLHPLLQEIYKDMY
row,Compound,activation
1,CC(CC(=O)O)CC(C)(C)C (stereo not given),3.62% (inactive)
2,c1ccccc1,-2.33% (inactive)
3,CCOC(=O)CCc1ccccc1,-1.63% (inactive)
4,CCCCCCCCCCCCOC(C)=O,-3.08% (inactive)
5,CCN1CN(CC)CN(CC)C1,-0.349% (inactive)
6,CC1=NN(c2ccc(S(=O)(=O)O)cc2)C(=O)C1N=Nc1ccccc1 (stereo not given),-1.55% (inactive)
7,CCC(O)C(C)(C)C (stereo not given),-2.28% [at 81.1 µM] (inactive)
8,CC(C)C(=O)c1ccccc1,-3.92% (inactive)
9,O=C(O)c1ccccc1C(=O)Nc1ccc(S(=O)(=O)Nc2nccs2)cc1,2.81% (inactive)
10,O=P(O)(O)OCC(O)CO (stereo not given),1.75% (inactive)
11,CCNC(=O)NCCCOc1cccc(CN2CCCCC2)c1,0.957% (inactive)
12,C1CCN2C[C@@H]3C[C@@H](CN4CCCC[C@@H]34)[C@H]2C1,-1.94% (inactive)
13,O=C(O)/C=C/c1ccccc1,3.03% (inactive)
14,CC(=O)c1ccc2c(c1)CCCC2,1.73% (inactive)
15,CC(C)C(=O)Nc1cccc(C(F)(F)F)c1,0.915% (inactive)
16,NCCc1ccn[nH]1,1.85% (inactive)
17,CCCCCCCCCCCCCCCCI,-0.831% [at 29.1 µM] (inactive)
18,CC(=O)OCC(=O)[C@@]1(O)[C@H](OC(C)=O)C[C@H]2[C@@H]3CCC4=CC(=O)C=C[C@]4(C)[C@@]3(F)[C@@H](O)C[C@@]21C,-0.904% (inactive)
19,CCCCCCCCCCCCCCCC(=O)NCCO,-1.68% (inactive)
20,CCCO,1.64% (inactive)

row,Compound,activation
1,Cc1cccc(NC(=S)N(C)C)c1,-0.288% (inactive)
2,COc1cc(C=O)ccc1OC(=O)C(C)C,-1.14% (inactive)
3,CC1CCC(C(C)(C)S)C(=O)C1 (stereo not given),0.811% (inactive)
4,CNC(=O)NC,-1.81% [at 81.1 µM] (inactive)
5,CCOC(=O)C(=O)c1csc(NC=O)n1,1.25% (inactive)
6,C[CH2][Ge]([Cl])([CH2]C)[CH2]C,1.94% [at 81.1 µM] (inactive)
7,O=C1c2ccccc2-c2ccccc21,0.102% [at 81.1 µM] (inactive)
8,CCC1COC(=O)O1 (stereo not given),0.984% (inactive)
9,NC(=O)C1(N2CCCCC2)CCN(CCCC(=O)c2ccc(F)cc2)CC1,-1.45% (inactive)
10,C/C=C(\C)C(=O)OCC/C=C\CC,3.52% (inactive)
11,COc1cc([N+](=O)[O-])ccc1N,7.68% (inactive)
12,C=CCCCCCCCCCCC,-5.08% [at 5.95 µM] (inactive)
13,CCCCCCCC/C=C\CCCCCCCC(=O)OC[C@@H](O)[C@H]1OC[C@H](O)[C@H]1O,7.73% (inactive)
14,O=C(O)c1ccc(OCCN2CCCCC2)cc1,-3.53% (inactive)
15,C1=C\CC/C=C\CC/1,-0.0551% [at 81.1 µM] (inactive)
16,CCCCCC1Nc2cc(C(F)(F)F)c(S(N)(=O)=O)cc2S(=O)(=O)N1 (stereo not given),-6.01% (inactive)
17,O=S(=O)(O)SSS(=O)(=O)O,-0.231% (inactive)
18,BrC/C=C/CBr,1.41% [at 29.1 µM] (inactive)
19,CCCCOC(=O)C(=O)OCCCC,-2.15% (inactive)
20,CCOC(=O)CC#N,0% (inactive)
